Pf growth 96h = P. falciparum growth inhibition at 96 hours; P. falciparum luciferase reporter growth, 96 h; Potency, µM (titrated, usually from 28.7 µM), inactives show top-dose activity change, negative = inhibition, hits mostly inhibitors; actives 6.9% (n = 320,000); further: on the % scale 0 is the no-effect control and ±100 the full control effect
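Readout is luminescence from an integrated firefly luciferase in P. falciparum. Red cells, 2% hematocrit and 0.05% parasitemia final, were cultured with compound through two parasite generations (96 hours) at 37 C, 5% CO2.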
AMA1-RON2 inh = disrupts binding of P. falciparum AMA1 to RON2; AlphaScreen AMA1-biotinylated RON2 peptide binding; Potency, µM (highest dose often 58.2 µM), for inactives: at the highest dose activity change, negative = inhibition, most hits filed as inhibitors; actives 0.2% (n = 360,000);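 further: 0% = vehicle wells and -100% = peptide control; nearly all actives have a fitted effect of over 45% in size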
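AMA1 (3D7) with his tag at 25 nM final met compounds first, then biotinylated RON2 peptide at 25 nM; detection used donor plus acceptor beads, 10 µg/mL apiece, read by AlphaScreen after 30 min at room temperature.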
SARS PLP yeast = blocks SARS-CoV papain-like protease in a yeast assay; actives 0.19% (n = 330,000); S. cerevisiae expressing SARS-CoV PLpro, growth rescue; Potency, µM (highest dose often 32.9 µM), without a hit: at the top dose activity, positive = growth rescue, hits mostly activators; calls by dose curve; further: 0% is about no effect; nearly all actives have a fitted effect of over 55% in size
Pf growth 48h = P. falciparum growth inhibition at 48 hours (one generation) | P. falciparum luciferase growth in erythrocytes, 48 h | Potency, µM (highest dose often 28.7 µM), inactives show top-dose activity change, negative = inhibition, hits mostly inhibitors | actives 5.9% (n = 310,000) | AID 504832; further: on the % scale 0 is the no-effect control and ±100 the full control effect
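Compounds are pin-transferred into medium, infected erythrocytes (2% hematocrit, 0.1% parasitemia final) are added, and plates sit one parasite generation at 37 C in 5% CO2. Detection reagent is then added and luminescence measured.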
* = called active by the depositor; ? = inconclusive; . = no result given; [ ] = dose if it differs, or a comment. Hits are enriched below; roughly 9.4% of the tested compounds scored in any of these assays. Unless noted, the call rests on the fitted dose curve; in most records, active means well fitted curve in the direction sought with a large enough effect; inconclusive means small, poorly fitted or top-dose-only effect, or another doubt; inactive means no such curve, though single readings can be large; an effect the other way counts as inactive or inconclusive. Potency means the concentration at half of the fitted maximal effect.

SMILES | Pf growth 96h | AMA1-RON2 inh | SARS PLP yeast | Pf growth 48h
COc1ccc(C(=O)/C=C2\NCCc3cc(OC)c(OC)cc32)cc1OC | 13µM* | 12% | 0% | 10µM*
CCC(C)Sc1cccc(-c2nc3ccc(C)cn3c2NCc2ccccc2)c1 (stereo not drawn) | 13µM* | -4% | -2% | 3.3µM*
COc1cc(/C=N/NC(=O)COc2cccc(F)c2)ccc1OS(=O)(=O)c1ccc(C)cc1 | 8.3µM* | -7% | 11% | ?
Cc1nc2nc(SCC(=O)N3CCOCC3)nn2c(C)c1Cc1c(F)cccc1Cl | 31% | -6% | 7% | 3.7µM*
O=[N+]([O-])c1cc(C(F)(F)F)cc([N+](=O)[O-])c1Sc1n[nH]c(C(F)(F)F)n1 | ? | -7% | -1% | 5.2µM*
CN(C)c1ccc(S(=O)(=O)N2CCCCC2)cc1NC(=O)CN1C(=O)NC2(CCCC2)C1=O | ? | -4% | . | 13µM*
CN(C)S(=O)(=O)c1cccc(NC(=O)c2cccc(S(=O)(=O)N3CCc4ccccc43)c2)c1 | 9.3µM* | -1% | 6% | 5.9µM*
COCCCNC(=O)CCC(=O)NNc1nc2ccccc2c2nc(-c3ccccc3)nn12 | ? | 85% | -9% | 28%
CC(C)(C)CN1CCNC[C@H]1Cc1cccc2ccccc12 | 9.3µM* | -1% | -2% | ?
CCOc1ccc(CN(C)Cc2cc(=O)oc3c(C)c(C)ccc23)cc1OC | . | -21% | . | .
COc1ccc(CSc2nc(CSC)cc(N3CCOCC3)n2)cc1 | ? | -14% | 14% | 12µM*
CCOc1ccc(N2C(=O)Nc3ccc(Br)cc3C2(O)C(=O)NCCN(C)C)cc1 (stereo not drawn) | 1.9µM* | 26% | 0% | -8%
CNS(=O)(=O)c1cc(-c2nnc(Nc3ccc(CC(N)=O)cc3)c3ccccc23)ccc1C | 30% | -1% | -1% | 7.4µM*
COc1ccc(C2Nc3ccccc3C(=O)N2Cc2ccco2)cc1COc1ccc(NC(C)=O)cc1 (stereo not drawn) | 10µM* | -16% | 8% | ?
COc1ccc(NC(=O)CSC2=NC(=O)CC(C)=N2)cc1 | 12µM* | 0% | 8% | 19%
CCOC(=O)CNC(=S)N(Cc1ccccc1)Cc1cccs1 | ? | -15% | -8% | -11%
COc1cc(-c2[nH]ncc2CN2CCc3sccc3C2)cc(OC)c1OC | -1% | -5% | 1% | ?
O=C(NCCc1ccccc1)c1ccc(CS(=O)(=O)Cc2ccccc2F)o1 | ? | -14% | -2% | .
COc1ccccc1NC(=O)CCc1nc(-c2cccs2)no1 | 22% | 11% | 9% | .
O=C(Cc1ccc(S(=O)(=O)N2CCOCC2)s1)Nc1ccccc1Br | 3.7µM* | -10% | 0% | 2.3µM*
COc1ccc(-c2cc(=O)oc(-c3cccc(C)c3)n2)cc1 | 49% | 3% | 1% | 49%
Cc1ccc(SCCNC(=O)c2ccc(C)c([N+](=O)[O-])c2)cc1 | -21% | -12% | -10% | -17%
Nc1[nH]nc2ncc3cc4ccccc4nc3c12 | -10% | 4% | 1% | ?
CC(=NCC1CCCO1)C1=C(O)CC(C)(C)CC1=O (stereo not drawn) | 15% | -10% | -1% | -4%
CCCN(CC(=O)Nc1ccc(NC(C)=O)cc1)CC(=O)Nc1ccc(F)c(F)c1F | -10% | 28% | 2% | 7%
SMILES | Pf growth 96h | AMA1-RON2 inh | SARS PLP yeast | Pf growth 48h
CC(C)(C)n1[nH]c2c3c(ccc2c1=O)C(=O)c1ccccc1C3=O | . | -10% | -9% | 1.3µM*
O=C(NCCN1CCOCC1)c1ccncc1 | -13% | 0% | 2% | 10%
Cc1ccccc1Nc1nc(N)nc(C)c1Br | . | -3% | . | .
O=C(NNc1ncnc2c1cnn2-c1ccc(F)cc1)c1ccco1 | ? | 146% | -1% | ?
CN(Cc1ccccc1)C(=O)c1cccc(N2C(=O)C3CC=CCC3C2=O)c1 (stereo not drawn) | -7% | 6% | 0% | -11%
Cc1ccc(C(=O)C[n+]2ccccc2C)cc1[N+](=O)[O-] | ? | 7% | 3% | 22%
O=C(NN1C(=O)/C(=C/C=C/c2ccco2)SC1=S)c1ccncc1 | 14% | 5.6µM* | 1% | -62%
CC(C(=O)OCC(=O)c1ccc(Br)cc1)N1C(=O)C2C3C=CC(C3)C2C1=O (stereo not drawn) | -2% | 1% | 2% | 27%
CCCCCCC(=O)N(O)C1CC(=O)N(c2ccc(F)cc2)C1=O (stereo not drawn) | 9.3µM* | -7% | -6% | 4.7µM*
Cc1noc(C)c1C(=O)Nc1cccc(S(=O)(=O)N2CCCCC2)c1 | 8.3µM* | 5% | -1% | -15%
Cc1onc(-c2c(Cl)cccc2Cl)c1C(=O)N1CCc2ccccc21 | 0% | -11% | -6% | 8.3µM*
Cc1ccc(C(=O)COC(=O)COc2ccccc2[N+](=O)[O-])s1 | 12% | -16% | 4% | 5%
CN1CCN(C(=O)C2=C[C@H](C(C)(C)C)C[C@H](OCCCCO)O2)CC1 | 0% | 4% | 0% | 0%
O=C(c1ccc(CNS(=O)(=O)c2ccccc2)cc1)N1CCC2(CC1)OCCO2 | 8.3µM* | 1% | 4% | 55%
Cc1c(C(=O)NCCc2ccccc2)oc2ccccc12 | -9% | 13% | -2% | 245%
CCCCn1c(N)c(N(CCC(C)C)C(=O)COC(=O)/C=C/c2ccc(F)cc2)c(=O)[nH]c1=O | . | -11% | -7% | .
Cc1ccc(S(=O)(=O)N2CCN(c3ccc([N+](=O)[O-])c(NCCN4CCOCC4)c3)CC2)cc1 | 0% | -27% | -6% | ?
CCCCn1c(N)c(N(CC)C(=O)CSCc2c(C)noc2C)c(=O)[nH]c1=O | ? | 7% | -1% | 20%
COc1cccc(NC(=S)N(CCc2nc3cc(C)c(C)cc3[nH]2)Cc2cccnc2)c1 | 12µM* | 4% | -5% | ?
CCN(CC)S(=O)(=O)c1ccc(-c2nnc(SCC(N)=O)n2CC)cc1 | -20% | 0% | 2% | 8%
CCC(C)Sc1ccc([C@@H]2[C@@H]3C(=O)N(CC)C(=O)[C@@H]3[C@]3(C(=O)OC)CCCCN23)cc1OC (stereo partly drawn) | . | -6% | -7% | .
Cc1cc(NC(=O)CSc2nc3c(c(=O)n2Cc2ccccc2)SC(C)C3)no1 (stereo not drawn) | 1.5µM* | -1% | 1% | 1.9µM*
COC(=O)c1cc(S(=O)(=O)NCc2ccccc2Cl)c[nH]1 | 2.6µM* | -9% | 4% | 32%
Cc1ccc(-c2cc(=O)c3cc(C)ccc3[nH]2)cc1 | ? | -5% | 4% | -6%
Cc1noc(C)c1C(=O)N1CCC1(C)C(=O)NS(=O)(=O)c1cccc(Cl)c1 (stereo not drawn) | . | -3% | . | .
Cc1cccc(C)c1NC(=O)C1(N(Cc2ccco2)C(=O)Cn2nnnc2N)CCCCC1 | 6.6µM* | 2% | -38% | 6%
CC(C)CC(=O)O/N=C1\C(=O)N(Cc2ccc(Cl)cc2)c2ccc([N+](=O)[O-])cc21 | 5.2µM* | . | -41% | ?
